Molecules are shown by their SMILES. The campaign covered roughly 310,000 compounds. About 2,200 (0.71%) showed an effect of 50% or more. Effects have a minus sign here. Only a selection was taken, and strong results are over-represented in it overall.

Chain of human ether-à-go-go-related gene (hERG) potassium channel (Q12809 whole entry, looked up): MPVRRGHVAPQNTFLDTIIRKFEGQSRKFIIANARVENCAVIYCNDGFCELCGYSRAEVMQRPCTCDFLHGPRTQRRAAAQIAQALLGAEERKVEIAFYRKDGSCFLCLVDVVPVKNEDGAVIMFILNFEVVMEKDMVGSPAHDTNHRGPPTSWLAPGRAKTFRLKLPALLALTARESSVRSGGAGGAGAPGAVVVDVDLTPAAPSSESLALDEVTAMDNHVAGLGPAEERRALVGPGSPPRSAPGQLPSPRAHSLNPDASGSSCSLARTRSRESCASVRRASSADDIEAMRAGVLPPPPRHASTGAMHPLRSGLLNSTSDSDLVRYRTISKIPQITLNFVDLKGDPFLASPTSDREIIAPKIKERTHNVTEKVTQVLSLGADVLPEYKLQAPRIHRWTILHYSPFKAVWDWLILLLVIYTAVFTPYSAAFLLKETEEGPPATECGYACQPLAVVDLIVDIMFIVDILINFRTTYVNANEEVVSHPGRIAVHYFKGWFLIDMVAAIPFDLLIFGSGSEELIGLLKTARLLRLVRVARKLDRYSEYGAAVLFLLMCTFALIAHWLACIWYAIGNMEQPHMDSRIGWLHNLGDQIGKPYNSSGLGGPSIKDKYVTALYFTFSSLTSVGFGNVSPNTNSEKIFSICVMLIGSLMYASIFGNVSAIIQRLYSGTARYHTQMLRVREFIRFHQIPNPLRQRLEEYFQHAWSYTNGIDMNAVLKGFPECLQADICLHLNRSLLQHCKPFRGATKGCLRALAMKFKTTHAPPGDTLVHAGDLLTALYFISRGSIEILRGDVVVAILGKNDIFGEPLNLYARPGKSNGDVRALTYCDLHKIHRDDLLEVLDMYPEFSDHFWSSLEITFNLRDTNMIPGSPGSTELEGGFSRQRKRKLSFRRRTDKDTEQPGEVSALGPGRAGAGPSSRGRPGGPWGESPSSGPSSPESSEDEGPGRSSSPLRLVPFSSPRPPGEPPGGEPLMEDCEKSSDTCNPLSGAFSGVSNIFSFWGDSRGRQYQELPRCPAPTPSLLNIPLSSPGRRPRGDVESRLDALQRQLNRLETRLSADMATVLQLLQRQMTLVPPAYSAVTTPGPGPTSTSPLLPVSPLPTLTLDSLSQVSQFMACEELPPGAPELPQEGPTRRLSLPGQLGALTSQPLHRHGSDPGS

The experiment has as its target human ether-à-go-go-related gene (hERG) potassium channel (human, UniProt Q12809). Briefly: primary screen, population patch clamp on CHO cells stably expressing hERG; higher = less effect of the substance.
Regarding `COc1ccc(O)c(CN2CCC(n3nccc3NC(=O)c3ccccc3Cl)CC2)c1`, the “hERG current change (%, negative = inhibition) at 1uM” value is listed as -15.4%.

With `CCOC(=O)C1(CCOc2ccccc2)CCN(Cc2ccc(-n3cccn3)cc2)CC1`, the “hERG current change (%, negative = inhibition) at 1uM” value came out at -37.8%.

Consider `CCOC(=O)C1(Cc2ccc(Cl)cc2)CCN(Cc2ccon2)CC1`, for which the “hERG current change (%, negative = inhibition) at 1uM” value is given as 5.86%.

Turning to `CC1(c2ccc(OC(F)F)cc2)NC(=O)N(CC(=O)Nc2ccc(N3CCCCC3)cc2)C1=O` (stereo not drawn), the “hERG current change (%, negative = inhibition) at 1uM” value was 18%.

Regarding `CN(C)c1ccc(/C=C(\NC(=O)c2ccccc2)C(=O)NCc2cccnc2)cc1`, the “hERG current change (%, negative = inhibition) at 1uM” value was determined as -0.749%.

On to `CCC(c1nnnn1CS(=O)(=O)c1ccc(C)cc1)N1CCC(C(N)=O)CC1.Cl` (stereo not drawn), for which the “hERG current change (%, negative = inhibition) at 1uM” value came out at -3.7%.

For `CCC(C)N=C1Sc2nc3ccc(C)cc3cc2CN1CCOC` (stereo not drawn), the “hERG current change (%, negative = inhibition) at 1uM” value is reported as -60.4%.

Turning to `CCS(=O)(=O)NCc1cn2c(C)csc2n1`, the “hERG current change (%, negative = inhibition) at 1uM” value is 0.136%.

On to `CC1(C)CC(NC(=O)c2ccc(-c3ccc([N+](=O)[O-])cc3)o2)CC(C)(C)N1`, for which the “hERG current change (%, negative = inhibition) at 1uM” value is listed as -3.5%.

As to `COc1ccc(C(=O)C2CCN(C(=O)c3ccc(F)cc3)CC2)cc1`, the “hERG current change (%, negative = inhibition) at 1uM” value was 2.02%.

In the case of `Cc1cccc(CSc2ccc3nnc(-c4cccs4)n3n2)c1`, the “hERG current change (%, negative = inhibition) at 1uM” value is listed as 5.73%.

As to `Cc1cc(Nc2cccc([N+](=O)[O-])c2)c2ccccc2n1`, the “hERG current change (%, negative = inhibition) at 1uM” value was -36.7%.

For the compound `Cc1cc(C)nc(-n2nc(C)cc2NC(=O)c2cccc(S(=O)(=O)N(C)C)c2)n1`, the “hERG current change (%, negative = inhibition) at 1uM” value worked out at 8.89%.

Consider `O=C1CC2(CCN(C(=O)c3cccc(F)c3)CC2)Oc2ccccc21`, for which the “hERG current change (%, negative = inhibition) at 1uM” value was -32.6%.

Consider `CCS(=O)(=O)N1CCN(c2ccnc3cc(Cl)ccc23)CC1`, for which the “hERG current change (%, negative = inhibition) at 1uM” value is -67.4%.

Regarding `COc1cccc(CCNC(=O)c2ccc(C#N)cc2)c1`, the “hERG current change (%, negative = inhibition) at 1uM” value is 8.19%.

For `O=C(NCc1cc(C(F)(F)F)cc(C(F)(F)F)c1)C1CC(c2cccc(F)c2)=NO1` (stereo not drawn), the “hERG current change (%, negative = inhibition) at 1uM” value amounted to 2.14%.

Regarding `CCN1CCCC(OC(=O)C(c2ccccc2)c2ccccc2)C1.Cl` (stereo not drawn), the “hERG current change (%, negative = inhibition) at 1uM” value is given as -53%.

On to `COc1ccc(F)cc1C(=O)C1CCCN(Cc2ccc(Oc3ncccn3)cc2)C1` (stereo not drawn), for which the “hERG current change (%, negative = inhibition) at 1uM” value is on record as -34.8%.

As to `CCN(CC)CCCN1C(=O)CSC1c1ccc2c(c1)OCO2.Cl` (stereo not drawn), the “hERG current change (%, negative = inhibition) at 1uM” value came to -15.9%.

Consider `Nc1nc(CN2CCC(Cc3ccccc3)CC2)nc(Nc2ccccc2)n1`, for which the “hERG current change (%, negative = inhibition) at 1uM” value is -87.4%.

Regarding `c1ccc(CSc2nnc3ccc(-c4ccncc4)nn23)cc1`, the “hERG current change (%, negative = inhibition) at 1uM” value is recorded as -12%.

With `CN(C)CCCN(C(=O)COc1ccccc1)c1nc2c(F)cccc2s1.Cl`, the “hERG current change (%, negative = inhibition) at 1uM” value was -55.8%.

Take `Cc1ccc(OCCOCCN2CCN(C)CC2)c(C(C)(C)C)c1.O=C(O)C(=O)O`: the “hERG current change (%, negative = inhibition) at 1uM” value worked out at 13.2%.

On to `COc1ccc(Cl)cc1NC(=O)[C@@]1(CC(=O)O)CC(/C=C/c2ccccc2)=NO1`, for which the “hERG current change (%, negative = inhibition) at 1uM” value amounted to 12.8%.

On to `CCc1ccccc1OCCCCN1CCCC1.O=C(O)C(=O)O`, for which the “hERG current change (%, negative = inhibition) at 1uM” value is -2.73%.

For `COc1cccc(CN2CCCC(C(=O)c3ccc4c(c3)OCO4)C2)c1OC` (stereo not drawn), the “hERG current change (%, negative = inhibition) at 1uM” value came to -25.3%.

Take `COc1ccc(Cl)cc1NC(=O)C(C)N1CCN(C/C=C/c2ccccc2)CC1.O=C(O)C(=O)O` (stereo not drawn): the “hERG current change (%, negative = inhibition) at 1uM” value stood at -14.3%.

As to `CCCCN(C)C(=O)C1CCN(Cc2ccccn2)CC1.O=C(O)C(=O)O`, the “hERG current change (%, negative = inhibition) at 1uM” value is reported as 6.35%.

In the case of `O=C(NCCCn1ccnc1)c1ccc(N2CCCCC2)c([N+](=O)[O-])c1`, the “hERG current change (%, negative = inhibition) at 1uM” value was -54.1%.

The values are drawn from article PMC4336329 (PLoS ONE, 2015).
